Measurements published in PMC4336329 (PLoS ONE, 2015).
About 14,000 (4.5%) of roughly 310,000 compounds showed an effect of 50% or more. Effects have a minus sign here. What follows is part of a selection rich in strong results, with near analogues and random picks from the rest.

biological target: human ether-à-go-go-related gene (hERG) potassium channel (human, UniProt Q12809); test: primary screen, population patch clamp on CHO cells stably expressing hERG; higher = less effect of the substance
Sequence (Q12809 whole entry, looked up): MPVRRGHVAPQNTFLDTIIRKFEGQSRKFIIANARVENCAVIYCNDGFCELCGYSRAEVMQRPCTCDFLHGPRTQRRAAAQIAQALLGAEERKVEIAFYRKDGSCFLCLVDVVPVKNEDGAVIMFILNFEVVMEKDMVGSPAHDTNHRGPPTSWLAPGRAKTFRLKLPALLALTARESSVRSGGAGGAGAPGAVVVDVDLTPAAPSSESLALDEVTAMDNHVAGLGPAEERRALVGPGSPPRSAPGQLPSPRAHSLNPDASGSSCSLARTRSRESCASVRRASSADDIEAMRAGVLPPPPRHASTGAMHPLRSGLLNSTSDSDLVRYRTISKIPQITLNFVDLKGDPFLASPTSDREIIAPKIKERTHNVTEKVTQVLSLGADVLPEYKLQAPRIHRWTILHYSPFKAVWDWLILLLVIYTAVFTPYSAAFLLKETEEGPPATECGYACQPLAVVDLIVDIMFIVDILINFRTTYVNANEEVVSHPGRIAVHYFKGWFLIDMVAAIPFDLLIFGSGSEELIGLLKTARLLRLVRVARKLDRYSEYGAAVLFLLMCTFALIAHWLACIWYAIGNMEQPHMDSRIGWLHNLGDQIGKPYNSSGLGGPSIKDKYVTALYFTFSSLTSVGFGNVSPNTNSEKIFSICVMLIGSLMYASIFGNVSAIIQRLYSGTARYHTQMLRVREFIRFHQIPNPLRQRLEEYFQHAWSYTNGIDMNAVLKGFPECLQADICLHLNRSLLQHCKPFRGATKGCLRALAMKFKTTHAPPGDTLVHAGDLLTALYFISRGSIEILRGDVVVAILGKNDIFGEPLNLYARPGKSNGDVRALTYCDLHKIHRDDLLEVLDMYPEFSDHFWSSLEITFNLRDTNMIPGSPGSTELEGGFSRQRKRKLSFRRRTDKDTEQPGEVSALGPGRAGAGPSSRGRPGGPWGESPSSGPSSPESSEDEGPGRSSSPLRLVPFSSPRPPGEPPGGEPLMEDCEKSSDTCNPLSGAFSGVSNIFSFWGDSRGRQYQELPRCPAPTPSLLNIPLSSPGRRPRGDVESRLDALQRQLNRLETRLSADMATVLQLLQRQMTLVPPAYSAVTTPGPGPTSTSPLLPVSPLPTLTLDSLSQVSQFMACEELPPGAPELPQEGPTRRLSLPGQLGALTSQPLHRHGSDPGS
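Further: peak tail current of the secondary pulse compared with the same well before compound.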

Going from `O=C(NCC(=O)N(c1cccc(F)c1)C(C(=O)NCC1CCCO1)c1ccccc1)c1ccco1` (centres unmarked) to `Cc1ccc(S(=O)(=O)N(C)c2ccc(C(=O)NCC3CCCO3)cc2)cc1` (centres unmarked), the “hERG current change (%, negative = inhibition) at 10uM” value falls from 6.26% to -16.7%.

Compared with `Cc1ccc(S(=O)(=O)N(C)c2ccc(C(=O)NCC3(N(C)C)CCCCC3)cc2)cc1`, `Cc1ccc(S(=O)(=O)N(C)c2ccc(OCC(=O)NCC3(N(C)C)CCCCC3)cc2)cc1` is lower in “hERG current change (%, negative = inhibition) at 10uM” value: -65.4% for the first, -73.5% for the second.

First: Cc1ccc(S(=O)(=O)N(C)c2ccc(OCC(=O)NCc3ccco3)cc2)cc1
Second: COc1ccc(CCNC(=O)COc2ccc(N(C)S(=O)(=O)c3ccc(C)cc3)cc2)cc1
The “hERG current change (%, negative = inhibition) at 10uM” value of the first is lower: -44.8% for the first, 6.95% for the second.

First: Cc1ccc(S(=O)(=O)N(C)c2ccc(C(=O)NCCc3ccccc3)cc2)cc1
Second: Cc1ccc(Cn2c(=N)c(S(=O)(=O)c3ccc(C)cc3)cc3c(=O)n4ccccc4nc32)cc1
The “hERG current change (%, negative = inhibition) at 10uM” value of the first is lower: -6.94% for the first, 17.7% for the second.

First: O=C(CN1C(=O)NC(CCc2ccccc2)C1=O)NC1CC1 (centres unmarked)
Second: O=C(c1ccco1)N1CCN(C(=O)C2CCCN(S(=O)(=O)Cc3ccccc3)C2)CC1 (centres unmarked)
The “hERG current change (%, negative = inhibition) at 10uM” value of the first is higher: 18.8% for the first, -35.4% for the second.

Compared with `Cc1ccc(SC(C)C(=O)NCc2cccnc2)cc1` (centres unmarked), `Cc1ccc(OCC(=O)Nc2ccc(C(N)=O)cc2)cc1` is higher in “hERG current change (%, negative = inhibition) at 10uM” value: 5.44% for the first, 16.5% for the second.

Going from `COc1ccc(C(C)(C)C)cc1NC(=S)NCCN1CCOCC1` to `COc1ccc([N+](=O)[O-])cc1NC(=O)CCN1CCN(C)CC1`, the “hERG current change (%, negative = inhibition) at 10uM” value rises from 1.38% to 16.3%.

Going from `Cc1ccc(Cn2c(=N)c(C(=O)NC3CCCC3)cc3c(=O)n4ccccc4nc32)cc1` to `Cc1ccc(Cn2c(=N)c(C(=O)NC3CCCCC3)cc3c(=O)n4ccccc4nc32)cc1`, the “hERG current change (%, negative = inhibition) at 10uM” value rises from -92.7% to -65.7%.

Going from `Cc1ccc(Cn2c(=N)c(S(=O)(=O)c3ccc(Br)cc3)cc3c(=O)n4ccccc4nc32)cc1` to `c1ccc2c(CNc3ccc(CNc4ncn[nH]4)cc3)cccc2c1`, the “hERG current change (%, negative = inhibition) at 10uM” value rises from -6.27% to 1.99%.

Going from `C/C(=N\NC(=O)C1CCCC1)c1ccc(Cl)c(Cl)c1` to `COC(=O)c1ccc(NC(=O)CN2CCCC2)cc1`, the “hERG current change (%, negative = inhibition) at 10uM” value falls from 13.7% to 5.33%.

Compared with `O=C(NCc1c(Cl)cccc1Cl)c1ccc2nnsc2c1`, `CCN(CC)CCN(C(=O)c1cccc([N+](=O)[O-])c1)c1nc2ccc(OC)cc2s1.Cl` is lower in “hERG current change (%, negative = inhibition) at 10uM” value: 8.96% for the first, -39.1% for the second.

Going from `CCOc1ccc(NC(=O)CN2CCN(CC(=O)Nc3ccc(C(=O)OC)cc3)CC2)cc1` to `CCOc1ccc(NC(=O)CN2CCN(CC(=O)Nc3ccc(C(N)=O)cc3)CC2)cc1`, the “hERG current change (%, negative = inhibition) at 10uM” value falls from -66.2% to -72.6%.

Compared with `CCOc1ccc(NC(=O)CNC(=O)c2ccc(OC)c(OC)c2)cc1`, `CCOc1ccc(NC(=O)CN2CCN(CC(=O)c3ccc(OC)c(OC)c3)CC2)cc1` is lower in “hERG current change (%, negative = inhibition) at 10uM” value: 0.00778% for the first, -84.4% for the second.

Going from `NC(=O)c1ccc(NC(=O)CN2CCOCC2)cc1` to `COC(=O)c1ccc(NC(=O)CN2CCN(CCO)CC2)cc1.Cl`, the “hERG current change (%, negative = inhibition) at 10uM” value falls from 17.9% to -5.29%.

First: CCCCOc1ccc(C(=O)N2CCN(CC(=O)Nc3ccc(C)cc3)CC2)cc1OC
Second: CCCCC(=O)Nc1ccc(C(=O)NNC(=O)CCCOc2ccc(Cl)cc2Cl)cc1
The “hERG current change (%, negative = inhibition) at 10uM” value of the first is lower: -47.1% for the first, 7.25% for the second.

First: Cc1ccccc1C(=O)Nc1nnc(CC(=O)N/N=C/c2cn(Cc3ccccc3)c3ccccc23)s1
Second: N#CC1=CN(Cc2ccccc2)C=C(/C=N/Nc2ccccc2)C1
The “hERG current change (%, negative = inhibition) at 10uM” value of the first is higher: 12.6% for the first, -5.72% for the second.

First: COC(=O)C(NC(=O)CCC(=O)N[C@@H](C(=O)OC)c1ccccc1)c1ccccc1 (some centres unmarked)
Second: COc1ccc(-c2csc(-c3ccccc3)n2)c(OC)c1
The “hERG current change (%, negative = inhibition) at 10uM” value of the first is lower: 9.88% for the first, 29.1% for the second.

First: Fc1ccc(COc2cccc3cccnc23)cc1
Second: CCN(CC)CCN(C(=O)c1ccc2ccccc2c1)c1nc2ccc(F)cc2s1.Cl
The “hERG current change (%, negative = inhibition) at 10uM” value of the first is higher: -8.3% for the first, -12.7% for the second.

Going from `CC(OC(=O)c1ccc(NS(=O)(=O)c2ccc3[nH]c(=O)[nH]c3c2)cc1)C(N)=O` (centres unmarked) to `CCOc1ccc2nc(N(CCN(CC)CC)C(=O)c3ccc([N+](=O)[O-])cc3)sc2c1.Cl`, the “hERG current change (%, negative = inhibition) at 10uM” value falls from 18.1% to -65.7%.

Going from `O=C(NC1CCCc2ccccc21)c1cc(S(=O)(=O)N2CCOCC2)ccc1F` (centres unmarked) to `O=C(Oc1cccc(C(=S)N2CCOCC2)c1)c1ccc([N+](=O)[O-])cc1[N+](=O)[O-]`, the “hERG current change (%, negative = inhibition) at 10uM” value falls from 6.48% to -14.4%.

Compared with `COc1ccc(/C=C/C(=O)Nc2nc(C)c(C(=O)N(C)C)s2)cc1`, `CCN(CC)CCN(C(=O)c1ccc([N+](=O)[O-])cc1)c1nc2ccc(OC)cc2s1.Cl` is lower in “hERG current change (%, negative = inhibition) at 10uM” value: 3.15% for the first, -49.7% for the second.

Going from `CN(C)CCCN(C(=O)c1cccc(N2C(=O)CCC2=O)c1)c1nc2cc3c(cc2s1)OCO3.Cl` to `CCN(CC)CCN(C(=O)c1ccc(N2C(=O)CCC2=O)cc1)c1nc2cc3c(cc2s1)OCO3.Cl`, the “hERG current change (%, negative = inhibition) at 10uM” value falls from -24% to -44.6%.

Going from `CCN(CC)CCN(C(=O)c1ccc2c(c1)CCCC2)c1nc2ccc(OC)cc2s1.Cl` to `CCN(CC)CCN(C(=O)c1ccc2ccccc2c1)c1nc2ccc(OC)cc2s1.Cl`, the “hERG current change (%, negative = inhibition) at 10uM” value falls from -5.4% to -30%.

First: CCOc1cccc2sc(N(CCN(CC)CC)C(=O)c3cccc([N+](=O)[O-])c3)nc12.Cl
Second: CCOc1ccc2nc(N(CCN(CC)CC)C(=O)c3cccc([N+](=O)[O-])c3)sc2c1.Cl
The “hERG current change (%, negative = inhibition) at 10uM” value of the first is lower: -75% for the first, -59.5% for the second.

Going from `CCOc1cccc2sc(N(CCN(CC)CC)C(=O)c3cccc(N4C(=O)CCC4=O)c3)nc12.Cl` to `CCOC(=O)C1(Cc2cccc(OC)c2)CCCN(C(=O)c2cc(C)oc2C)C1` (centres unmarked), the “hERG current change (%, negative = inhibition) at 10uM” value rises from -68.4% to -6.37%.
